Data reported in the supplement of paper PMC4166925.
± gives the standard deviation of the averaged measurements. In all, about 33,000 sequences were measured (“E-score (dimensionless, -0.5 to 0.5)”: median about -0.046, highest 2% from about 0.36 on). The sample as a whole holds a higher share of the highest values than the screen did.

test system: T1, SpTbr T-box DNA-binding domain (GST fusion); experiment: PBM E-score of 8-mer (E-score (dimensionless, -0.5 to 0.5)); Tbr is Tbrain of the sea star Patiria miniata (Pm) or the sea urchin Strongylocentrotus purpuratus (Sp); higher = stronger binding preference; conditions: the construct has about 5 more residues each side
T1 sequence: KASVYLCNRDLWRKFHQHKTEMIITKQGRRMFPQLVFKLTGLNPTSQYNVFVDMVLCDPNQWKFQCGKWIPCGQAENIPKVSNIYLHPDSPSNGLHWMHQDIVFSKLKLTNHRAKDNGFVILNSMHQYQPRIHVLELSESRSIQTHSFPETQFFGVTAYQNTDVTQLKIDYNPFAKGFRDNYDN
How it was run: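 Universal Agilent oligonucleotide arrays, made double-stranded by primer extension, were incubated with 200 nM GST-fused Tbr T-box DNA-binding domain in PBS (pH 7.5). The protein was expressed in BL21 E. coli at 20 °C and purified by glutathione affinity chromatography. After scanning and quantification, the Universal PBM Analysis Suite assigned an enrichment E-score to each ungapped 8-mer, averaged over duplicate arrays.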

| Sequence | PBM E-score of 8-mer |
| --- | --- |
| ACACACCA | 0.287 ± 0.013 |
| CCATGGCG | -0.204 ± 0.015 |
| TGTCAAAA | 0.289 ± 0.021 |
| CGACGCGA | 0.159 ± 0.068 |
| TCACCTAA | 0.301 ± 0.018 |
| ACTGTGAA | 0.413 ± 0.0064 |
| GCGGTGTA | -0.122 ± 0.012 |
| AAGTGACC | 0.233 ± 0.041 |
| AAGGTGGG | 0.242 ± 0.042 |
| AGGGAGCC | -0.14 ± 0.027 |
| GCCTGCAA | -0.0777 ± 0.016 |
| TAACCGAA | -0.212 ± 0.034 |
| AAGGCGTG | 0.392 ± 0.037 |
| AGTCCTTG | -0.0449 ± 0.074 |
| TAACCTCA | -0.153 ± 0.018 |
| GTGATCAA | 0.144 ± 0.022 |
| TAACCCTA | -0.15553 ± 2.1e-05 |
| ACGCGAGT | 0.107 ± 0.072 |
| TCAACCCA | -0.174 ± 0.026 |
| GTTGTCAA | 0.3671 ± 0.0033 |
| GCTTCGCA | 0.358 ± 0.017 |
| GGTCACAC | 0.46 ± 0.013 |
| CAGCGTGG | -0.111 ± 0.012 |
| CCACCTCC | 0.324 ± 0.0077 |
| CCAACACA | 0.299 ± 0.017 |

| Sequence | PBM E-score of 8-mer |
| --- | --- |
| AAGGCACA | -0.16 ± 0.04 |
| GGAAGCAA | -0.216 ± 0.074 |
| CTGACAAA | 0.0345 ± 0.084 |
| GGCGAACA | 0.137 ± 0.018 |
| AATCTGAG | 0.0009 ± 0.0013 |
| GAAAGTGA | 0.293 ± 0.039 |
| AAGTGTCC | 0.2466 ± 0.0019 |
| CCTTACAC | 0.3668 ± 0.0022 |
| AGTGCTAG | 0.265 ± 0.049 |
| ATCGTGAG | 0.208 ± 0.0056 |
| CAGTGACG | 0.0986 ± 0.12 |
| ATACCTCC | -0.0183 ± 0.066 |
| CCTTTAAC | 0.141 ± 0.02 |
| GAGCAAGA | -0.187 ± 0.011 |
| AATGGCTG | -0.183 ± 0.012 |
| CAATAGAC | -0.0363 ± 0.07 |
| AGCGAGTC | 0.0305 ± 0.044 |
| AAGCGTGG | 0.179 ± 0.047 |
| GCAACACA | 0.267 ± 0.014 |
| ATACTAGA | -0.222 ± 0.11 |
| AACACCGC | 0.299 ± 0.018 |
| CTTAGCAA | 0.0388 ± 0.079 |
| CACAAGTG | 0.38 ± 0.016 |
| CCTTTTAG | 0.0506 ± 0.044 |
| GATTTTGA | -0.0555 ± 0.0057 |

| Sequence | PBM E-score of 8-mer |
| --- | --- |
| ATGACCTA | -0.132 ± 0.046 |
| GGTGCCTA | 0.0923 ± 0.1 |
| AGCAACAA | 0.1945 ± 0.00053 |
| CGAGTAGC | 0.0635 ± 0.0055 |
| CAGGCGTC | 0.236 ± 0.056 |
| AGGATGAT | -0.095 ± 0.066 |
| CGGGGGAC | -0.117 ± 0.088 |
| GGCGGCCA | -0.156 ± 0.03 |
| GGGTGCCA | 0.3739 ± 0.003 |
| ATAGGCTC | -0.167 ± 0.02 |
| ACGAGGTA | -0.0678 ± 0.011 |
| ATCACCGC | -0.0213 ± 0.03 |
| AGTAATCG | 0.087 ± 0.023 |
| GAATCAGC | -0.196 ± 0.017 |
| ATCAGGTC | -0.171 ± 0.075 |
| TGAGAGAA | 0.0644 ± 0.036 |
| ATCGACAA | 0.213 ± 0.0072 |
| CATCTCTA | -0.0506 ± 0.074 |
| AGGAGGTA | -0.0388 ± 0.051 |
| GGCACCCC | 0.22 ± 0.003 |
| ATGGGGGG | -0.172 ± 0.0088 |
| CAATCCTA | -0.0316 ± 0.041 |
| CGCGTGAA | 0.4208 ± 0.0018 |
| CAGCTTGG | -0.00698 ± 0.044 |
| TGTCGACA | 0.384 ± 0.01 |

| Sequence | PBM E-score of 8-mer |
| --- | --- |
| ACTTGACT | 0.0832 ± 0.1 |
| ACTAACAA | 0.152 ± 0.039 |
| CTCACCTC | 0.444 ± 0.0047 |
| AACCTCTG | -0.137 ± 0.075 |
| AACCTGTC | 0.248 ± 0.011 |
| GACGCGAA | 0.138 ± 0.006 |
| AATCACAG | 0.06 ± 0.051 |
| AGGCGGTG | -0.0537 ± 0.076 |
| ACTGCGAA | 0.332 ± 0.018 |
| CGACTGAC | 0.0364 ± 0.013 |
| ACGTGTGG | 0.416 ± 0.00045 |
| AGTAAATA | -0.121 ± 0.066 |
| CTAATGCA | 0.038 ± 0.071 |
| CACTAGCG | 0.139 ± 0.072 |
| CTCGTCAC | 0.389 ± 0.024 |
| CGCACGTC | 0.331 ± 0.013 |
| GCTAGCAC | 0.2678 ± 0.0018 |
| ACGGGCGG | -0.083 ± 0.0064 |
| TGTCAACA | 0.4051 ± 0.0019 |
| AGGTGAAC | 0.164 ± 0.025 |
| GCTAGAAC | 0.0971 ± 0.024 |
| GACACCCC | 0.405 ± 0.026 |
| GGGTTAAA | -0.213 ± 0.063 |
| ATTCTCAA | 0.138 ± 0.062 |
| AACAAGGT | 0.271 ± 0.009 |

| Sequence | PBM E-score of 8-mer |
| --- | --- |
| CGGAGACA | -0.0395 ± 0.021 |
| CGCGTTTA | 0.0979 ± 0.059 |
| ATGTGGGA | 0.234 ± 0.041 |
| AAAGTGTT | 0.416 ± 0.035 |
| GATCGTGA | 0.173 ± 0.054 |
| GCCCCAAC | 0.133 ± 0.059 |
| GGCGCGCA | 0.153 ± 0.047 |
| TACTTGGA | -0.311 ± 0.035 |
| TACCCGGA | -0.128 ± 0.15 |
| ACTTCGAG | 0.0665 ± 0.024 |
| GACTGTCA | 0.144 ± 0.037 |
| CTAGATAA | -0.00975 ± 0.025 |
| GACACCTA | 0.4778 ± 0.0018 |
| CACTTCAC | 0.39 ± 0.0097 |
| ATAACGCC | 0.28 ± 0.032 |
| GTTCACAA | 0.376 ± 0.02 |
| GTCGCGAA | 0.372 ± 0.025 |
| GATCGCGC | 0.352 ± 0.025 |
| ACACTTGA | 0.347 ± 0.0096 |
| AGATGTGC | 0.161 ± 0.011 |
| GGTTATAC | 0.0871 ± 0.041 |
| GATTGTCA | 0.248 ± 0.0068 |
| GAATTGAA | -0.177 ± 0.099 |
| CAGGTGTA | 0.358 ± 0.0037 |
| CGGAAAAA | 0.019 ± 0.025 |

| Sequence | PBM E-score of 8-mer |
| --- | --- |
| CATATCTA | -0.24 ± 0.025 |
| GGAGCAAC | 0.0231 ± 0.049 |
| ACTCAATC | -0.0092 ± 0.032 |
| CGGTGAGA | 0.257 ± 0.012 |
| AGAGGGCC | -0.194 ± 0.097 |
| CGTTGAAG | 0.0941 ± 0.031 |
| GAGACACA | 0.15 ± 0.01 |
| GCGTGAAA | 0.4597 ± 0.0039 |
| TAAGGTGA | 0.331 ± 0.021 |
| TACGACTA | -0.13 ± 0.016 |
| ACGCACCT | 0.366 ± 0.0075 |
| CCGATAGG | 0.00486 ± 0.048 |
| ACAAGAGG | -0.0502 ± 0.064 |
| ACAGGTGC | 0.436 ± 0.013 |
| ATAGATCG | 0.0137 ± 0.011 |
| TACGTGAA | 0.0338 ± 0.073 |
| ACTAACAG | 0.1931 ± 0.00053 |
| CTGACACA | 0.356 ± 0.022 |
| AGTAGCCC | -0.239 ± 0.026 |
| AAGGGCCA | -0.259 ± 0.0051 |
| CGAAAACC | -0.297 ± 0.0092 |
| CGCCTTGA | 0.159 ± 0.083 |
| AGTTGCGA | 0.3999 ± 0.00081 |
| AGTGAGGA | 0.246 ± 0.028 |
| TCTGACAA | -0.0245 ± 0.056 |

| Sequence | PBM E-score of 8-mer |
| --- | --- |
| CCGCTAAC | 0.16 ± 0.031 |
| ATTCACGA | 0.288 ± 0.047 |
| AGACGTAC | -0.0414 ± 0.071 |
| CCCTCACG | 0.153 ± 0.063 |
| CGTTCGCC | 0.11 ± 0.024 |
| CCGTGAGA | 0.143 ± 0.015 |
| ACACCTTA | 0.46892 ± 0.00038 |
| GCAACACC | 0.439 ± 0.0069 |
| AGTGCGAT | 0.4291 ± 0.0025 |
| ATCGCGAT | 0.364 ± 0.011 |
| GCCTCCGA | -0.0614 ± 0.071 |
| AACACTCG | 0.193 ± 0.0083 |
| AGAAGGTA | -0.167 ± 0.031 |
| AACTTCAG | -0.23 ± 0.022 |
| CATAAGTC | -0.18 ± 0.0024 |
| CCTCACAG | 0.149 ± 0.032 |
| CTCAAGGC | -0.137 ± 0.013 |
| CACCTCCC | 0.389 ± 0.017 |
| CAACACCA | 0.37255 ± 7.8e-05 |
| AATGACAG | 0.0199 ± 0.049 |
| CCGGATCG | -0.114 ± 0.033 |
| AGGAGGTG | 0.391 ± 0.03 |
| TAACTACA | 0.0924 ± 0.085 |
| GACCTTGC | -0.153 ± 0.0056 |
